# PubChem BioAssay AID818 (SRMLSC, 2007)
# Out of some 140,000 compounds screened, about 2,100 (1.5%) were called active. The full list was thinned out, with actives kept by preference. Values without a mark were called inactive.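 Rule for the calls: active = viability at or under a set limit, the compound median less 4 SD (cut at about 6% in these data); inactive = the rest.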
# Test: primary screen for suppressors of beta-catenin knockout HCT116 cell growth, colon tumor, human (AID 818);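 note: 0% = Hyamine 1622 control at 20 µM and 100% = untreated cell control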
# Settings: CellTiter-Glo, 60 h, at 10 µM, active compounds read low
row,SMILES,viability
1,C[N+]1(C)CCOC(O)(c2ccc(-c3ccc(C4(O)C[N+](C)(C)CCO4)cc3)cc2)C1 (stereo not given),79.5%
2,CN(C)c1ccc(/C=C2\CC3C4CC=C5CC(O)CCC5(C)C4CCC3(C)C2=O)cc1 (stereo not given),2.09% (active)
3,Cc1cccc(OP(=O)(Oc2cccc(C)c2)OC(c2ccccc2)C(F)(F)F)c1 (stereo not given),66.6%
4,Cc1ccc2c(c1)=C/C(=C\c1c(O)[nH]c(=O)[nH]c1=O)C(=O)N=2,82.4%
5,Cc1nn(Cc2ccccc2Cl)c(Cl)c1C(=O)OC(C(=O)NC(N)=O)C(C)C (stereo not given),83%
